Reference: the OligoGym collection

molecular target: AWAT2; experiment: pooled miR-30 sensor sort-seq; sequence = guide strand; conditions: shRNA

Row | Sequence | sensor-assay potency score (higher = more potent)
1 | TAAGAATAAGCACAGTGACAGG | -1.65
2 | TTCTTGGGACTATCTCACCAGT | -1.17
3 | TAGACATTACATATTCTCTGAG | 0.0457
4 | ATAATCGCTGTAGTGTTTCCAC | -0.0859
5 | TTGACAGCAATCACAGTGGTTG | -0.667
6 | ATAAGCACAGTGACAGGCCAGT | -0.973
7 | TTGAGAGGGAAATAATCGCTGT | -0.0931
8 | TTAGCCACGATCTCCTGGCTTG | -0.416
9 | TGAGATACCAAACTTGGTCTTA | -0.0616
10 | ATATTTAGCCACGATCTCCTGG | -0.175
11 | TCTTGGTGAAGCCACGTCCATA | -1.6
12 | TATTTAGCCACGATCTCCTGGC | -0.00517

molecular target: B3GNT9; experiment: as above; conditions: shRNA

Row | Sequence | sensor-assay potency score (higher = more potent)
13 | AAAAACGAAGCGCACGTCGGGG | -1.1
14 | TTAATGAGCAGTGGAAACCGCC | -0.997
15 | TTCACGAACACATCTGCGTCGC | 0.331
16 | TGTAGTACTTGCTAGCCCGCGT | -0.0178
17 | TCGGGTAACTGGAACGCGCGGG | -0.607
18 | TCGGGGATGTAGTACTTGCTAG | -1.49
19 | TGCACTACAACCAGCTCACGGT | -0.863
20 | TTAGGTTAAAAAAGGTGTCGTC | -0.179
21 | TAGAAAGTGGATCTCCTTGAGC | -0.561
22 | TAGTACTTGCTAGCCCGCGTGC | -1.22
23 | AAGTGGATCTCCTTGAGCGTTA | -0.755
24 | AATTACGTCACCAGCAAGCAGG | -1.35

molecular target: BABAM1; experiment: as above; conditions: shRNA

Row | Sequence | sensor-assay potency score (higher = more potent)
25 | ATCGTCTGCACGTTCTCTGTGA | -0.356
26 | AAACATATCCTTCCAACTCATC | -1.73
27 | TTCTGGGAGACATTGAGGGCGT | -0.794
28 | TTGGCAGTGACATTTCCTCTGA | -0.685
29 | AAACTCGTGGCTTTTGTCGATC | -1.23
30 | TATCCTTCCAACTCATCTCCTC | 0.00157
31 | TTTCTCTGGACAGTTGACCCTT | 0.0375
32 | TTTGTCCGCACGAACATCTCAA | -0.413
33 | TCGATCTTGTGTTTTGTCCGCA | 0.0335
34 | TTATCCATGACAAACTAGGAGT | -0.739
35 | TTCTCTGGACAGTTGACCCTTG | 0.0913

molecular target: BARX2; experiment: as above; conditions: shRNA

Row | Sequence | sensor-assay potency score (higher = more potent)
36 | TCGTCGATCATGAAAGTCTTGT | -0.832
37 | TGTTCCGTCTCTGACTCGCTGC | -0.452
38 | TTGACAAATACTTCTGCTTCTG | -0.22
39 | TTTCTCAAAGTAATCGCAGGTC | 0.887
